Test results as given in PubChem BioAssay (NCI).
The panel holds about 83,000 compounds, 20% with a hit somewhere; the sample as a whole holds those more often.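 Method: cells in 96-well plates; compound added at one concentration; 48 h incubation; percent growth measured; values under 10 scored active.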 Values without a mark were called inactive. Calls of active or inactive are those of the source.

Key:
Experiment in all cases: NCI-60 one-dose screen, 48 h (100 = growth as untreated, 0 = no growth, -100 = all killed)
Details in all cases: 10 µM
DU-145 prostate = test system: DU-145 prostate
K-562 leukemia = test system: K-562 leukemia
MALME-3M melanoma = test system: MALME-3M melanoma
MDA-MB-231 breast = test system: MDA-MB-231 breast
RXF 393 renal = test system: RXF 393 renal
SF-268 CNS = test system: SF-268 CNS
SF-295 CNS = test system: SF-295 CNS
SF-539 CNS = test system: SF-539 CNS
UACC-257 melanoma = test system: UACC-257 melanoma
HCT-15 colon = test system: HCT-15 colon
HT29 colon = test system: HT29 colon
SNB-75 CNS = test system: SNB-75 CNS
SNB-19 CNS = test system: SNB-19 CNS
U251 CNS = test system: U251 CNS
PC-3 prostate = test system: PC-3 prostate
SK-MEL-5 melanoma = test system: SK-MEL-5 melanoma
UACC-62 melanoma = test system: UACC-62 melanoma
LOX IMVI melanoma = test system: LOX IMVI melanoma
SK-MEL-28 melanoma = test system: SK-MEL-28 melanoma
M14 melanoma = test system: M14 melanoma

| Compound | growth (DU-145 prostate) | growth (K-562 leukemia) | growth (MALME-3M melanoma) | growth (MDA-MB-231 breast) | growth (RXF 393 renal) | growth (SF-268 CNS) | growth (SF-295 CNS) | growth (SF-539 CNS) | growth (UACC-257 melanoma) | growth (HCT-15 colon) | growth (HT29 colon) | growth (SNB-75 CNS) | growth (SNB-19 CNS) | growth (U251 CNS) | growth (PC-3 prostate) | growth (SK-MEL-5 melanoma) | growth (UACC-62 melanoma) | growth (LOX IMVI melanoma) | growth (SK-MEL-28 melanoma) | growth (M14 melanoma) |
| --- | --- | --- | --- | --- | --- | --- | --- | --- | --- | --- | --- | --- | --- | --- | --- | --- | --- | --- | --- | --- |
| COc1ccc(Cl)cc1Nc1nc(C(F)(F)F)ccc1C(=O)N/N=C/c1cc(OC)c(OC)c(OC)c1 | 38.4% | 24.1% | -6.88% (active) | -5.79% (active) | -10.2% (active) | 8.43% (active) | 19.8% | 17.1% | 54.8% | 23.7% | 32% | 32.6% | 38.9% | 16.3% | 6.2% (active) | 18.8% | -48% (active) | -61.5% (active) | 30.2% | – |
| C[C@]12CC[C@@H]3c4ccc(O)cc4CC[C@H]3[C@@H]1CC[C@@H]2NS(=O)(=O)c1ccc(C(F)(F)F)cc1 | 69.8% | 22.5% | 9.1% (active) | 67.2% | 22.9% | 57% | 30.9% | 78.1% | 73.6% | 32.7% | – | 62.1% | 97.5% | – | 24.2% | 41.2% | 73.5% | – | 73.1% | 36.6% |
| COc1cc(C2C(C#N)=C(N)Oc3cc(O)ccc32)cc(OC)c1OC (centres undefined) | 11.1% | 9.12% (active) | 43.5% | 36.1% | -9.12% (active) | 50.4% | 0.55% (active) | 4.64% (active) | 64.2% | 30.1% | 2.42% (active) | 33.9% | 44.9% | 11.1% | 21.5% | 23% | 38.4% | 45.7% | 58% | – |
| CCn1c(SC/C(=N/O)c2ccccc2)nnc1-c1ccccc1 | 107% | 86% | 98.6% | 94.6% | 117% | 108% | 109% | 93.7% | 104% | 101% | – | 87.8% | 98.9% | 102% | 81.2% | 100% | 86.2% | 104% | 106% | – |
| O=C(O)c1cn(C2CC2)c2cc(N3CCN(C(=O)c4cc(-c5ccc(Cl)cc5)nc5ccccc45)CC3)c(F)cc2c1=O | 105% | 83.7% | 107% | 76.3% | 73.6% | 89% | 91.3% | 93.8% | 107% | 90.8% | – | 77.2% | 86% | 96% | 70.7% | 85.4% | 66.6% | 63.4% | 96.6% | 84.4% |
| COc1ccc(Nc2cnc3cc(NS(=O)(=O)c4ccc(C)cc4)ccc3n2)cc1 | 102% | 24.2% | 74.1% | 67.6% | 100% | 88.1% | 75% | 80.9% | 73.3% | 59.8% | 45.1% | 61.7% | 83% | 77.9% | 101% | 77.4% | 65.3% | 87% | 81.1% | – |
| COC(=O)c1cc2oc(/C=C3/SC(=S)N(N)C3=O)cc2n1Cc1ccccc1 | 32.7% | 7.35% (active) | -69.9% (active) | 6.49% (active) | -19.1% (active) | 46.4% | 68% | 44.7% | 49.6% | 47% | 63% | 29.3% | 84.5% | 45.3% | -3.5% (active) | 45.4% | 50.6% | 34.6% | -71.4% (active) | – |
| CC[C@@H]1NC(=O)[C@H]([C@H](O)[C@H](C)C/C=C/c2ccc(CN3C(=O)CCCC3=O)cc2)N(C)C(=O)[C@H](C(C)C)N(C)C(=O)[C@H](CC(C)C)N(C)C(=O)[C@H](CC(C)C)N(C)C(=O)[C@@H](C)NC(=O)[C@H](C)NC(=O)[C@H](CC(C)C)N(C)C(=O)[C@H](C(C)C)NC(=O)[C@H](CC(C)C)N(C)C(=O)CN(C)C1=O | 64.1% | 39.6% | 83% | 51.4% | 17.3% | 63.1% | 39% | 23.7% | 20.8% | 19.5% | -24.8% (active) | 56.7% | 60.7% | 60.2% | 37.3% | 23.2% | 59.4% | 1.01% (active) | 46.3% | – |
